The supplement of paper PMC11865577
Where a name gives a salt, the structure may show the parent alone.

The compounds below were run on hsa-mir-221 loop (assay: normalised indicator fluorescence (fraction of RNA + indicator signal without compound); higher = less displacement of indicator (weaker competition)). Details: compound concentration: 5 uM; 30 min; indicator: TO-PRO-1 0.1 uM; RNA concentration: 0.1 uM.
Procedure, shortened: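 Displacement screen in 96-well plates: TO-PRO-1 or TO-PRO-3 indicator with RNA in 20 mM phosphate pH 7.0, 20 mM NaCl, 80 mM KCl. Each compound was added as 0.25 μL of 1 mM DMSO stock (about 5 uM final), and fluorescence was read after 30 min on an Infinite 200 PRO (excitation 485 or 620 nm). Values are indicator fluorescence after subtracting the buffer-plus-indicator blank, divided by the no-compound RNA-plus-indicator signal. Each is the mean of two independent experiments.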
In the case of `CC(=O)Oc1c(C)c(C)c2c(c1C)CCC(C)(CCC[C@H](C)CCC[C@H](C)CCCC(C)C)O2` (some centres undefined) [Vitamin E Acetate], the normalised indicator fluorescence is reported as 1.1. `COc1nccnc1NS(=O)(=O)c1ccc(NC(=O)/C=C/c2ccc([N+](=O)[O-])s2)cc1` [Necrosulfonamide] showed a normalised indicator fluorescence of 1.01. Compound `CN(NC(=O)CC(=O)NN(C)C(=S)c1ccccc1)C(=S)c1ccccc1` [Elesclomol] has a normalised indicator fluorescence of 1.04. With `O=c1ccc2ccc(O)cc2o1` [7-Hydroxycoumarin] the normalised indicator fluorescence was 1.11. In the case of `O=C(O)/C=C/c1ccc(Cn2ccnc2)cc1` [Ozagrel hydrochloride], the normalised indicator fluorescence is reported as 1. `Fc1ccc(-c2nc3n(c2-c2ccncc2)CCS3)cc1` showed a normalised indicator fluorescence of 1.07. `O=[N+]([O-])c1ccc(-c2nc(-c3ccc(F)cc3)c(-c3ccncc3)[nH]2)cc1` showed a normalised indicator fluorescence of 1.16. `OC[C@H]1O[C@@H](Oc2ccc(O)cc2)[C@H](O)[C@@H](O)[C@@H]1O` [Arbutin] gave a normalised indicator fluorescence of 1.08. `COc1ccc(O)cc1` [4-Methoxyphenol] was tested, and the normalised indicator fluorescence was 1.08. With `CCNC(=O)c1noc(-c2cc(C(C)C)c(O)cc2O)c1-c1ccc(CN2CCOCC2)cc1` [Luminespib] the normalised indicator fluorescence was 1.06. `O=c1cc(-c2ccc(O)cc2)oc2cc(O)cc(O)c12` [Apigenin] was tested, and the normalised indicator fluorescence was 1.04. In the case of `O=C1O[C@H]([C@@H](O)CO)C(O)=C1O` [L(+)-Ascorbic acid], the normalised indicator fluorescence is reported as 1.05. `O=c1ncn2nc(Sc3ccc(F)cc3F)ccc2c1-c1c(Cl)cccc1Cl` [Neflamapimod] was tested, and the normalised indicator fluorescence was 1.03. Work on `Cc1cccc(CC(=O)N2CCc3c2ccc(-c2cn(C)c4ncnc(N)c24)c3F)n1` yielded a normalised indicator fluorescence of 1.08.
